{"source": "PubChem BioAssay (NCATS)", "note": "Inconclusive results are not listed. A call without a number means that no potency is given here. Activity calls are given as the source filed them. Calls follow the shape of the dose curve; as a rule, active = well fitted inhibition curve with a large enough effect; inconclusive = small, poorly fitted or top-dose-only effect; inactive = flat fitted curve, though single readings scatter."}
{"biological_target": "Calcium and integrin-binding protein 1 (Homo sapiens) (UniProt Q99828)", "sequence (Q99828 whole entry, looked up)": "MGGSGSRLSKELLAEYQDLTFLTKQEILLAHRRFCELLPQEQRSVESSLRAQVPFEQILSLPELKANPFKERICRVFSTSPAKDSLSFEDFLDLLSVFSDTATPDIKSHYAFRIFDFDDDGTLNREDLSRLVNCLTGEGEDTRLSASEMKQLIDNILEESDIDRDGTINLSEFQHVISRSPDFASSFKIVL", "experiment": "Primary qHTS for Identification of Calcium Integrin Binding Protein 1 (CIB1) Competitor (AID 1508620);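 also: GST tagged CIB1 binding a fluorescein labelled alphaIIb integrin peptide tracer; top concentration of the series differs between compounds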", "details": "CIB1-GST / FITC-alphaIIb peptide fluorescence polarization; series mostly up to 114 µM", "how_it_was_run": "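Fluorescence polarization competition: CIB1-GST (1 uM final) preincubated with compound 15 min at room temperature, then FITC-labeled alphaIIb peptide (100 nM final) added for another 15 min. Polarization read at Ex 480/Em 540.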"}
{"smiles": "COc1cc(O)c(C(CC(=O)N2CCC(c3ccccc3)CC2)c2ccc(C)cc2)c(OC)c1", "note": "(stereo not given)", "Potency": "inactive"}
{"smiles": "CN(C)[S+](=O)([O-])c1ccc(-c2cncc(NC(=O)c3cccs3)c2)cc1", "Potency": "inactive"}
{"smiles": "CC(=O)Nc1sc2c(c1-c1cccc3c1sc1ccccc13)CCNC2", "Potency": "inactive"}
{"smiles": "CC(=O)c1ccccc1-c1ncc(C)c(NCc2ccc(-c3cccnc3)cc2)n1", "Potency": "inactive"}
{"smiles": "O=C(CNC(=O)c1ccc(Cl)cc1)OC(C(=O)Nc1cc(C(F)(F)F)ccc1Cl)c1ccccc1", "note": "(stereo not given)", "Potency": "inactive"}
{"smiles": "CCN(CCc1cn(C)cn1)c1ncnc2ccc(-c3ccc4c(c3)OCO4)cc12", "Potency": "inactive"}
{"smiles": "CCNC(=O)c1ccc(-c2ccc3ncnc(NCC4CCCO4)c3c2)o1", "note": "(stereo not given)", "Potency": "inactive"}
{"smiles": "O=C(Nc1ccc(-c2nc3ccccc3[nH]2)cc1)c1ccc2sccc2c1", "Potency": "inactive"}
{"smiles": "N#Cc1nc(Nc2cccc(Cl)c2)nc(NC2CCCC2)n1", "Potency": "inactive"}
{"smiles": "Cc1ccc2nc3sc(C(=O)NC4CCCC4)cc3cc2c1", "Potency": "inactive"}
{"smiles": "COc1ccc(-c2ccc3ncnc(NCC4CCCO4)c3c2)cc1OC", "note": "(stereo not given)", "Potency": "inactive"}
{"smiles": "COc1ccc(C2Nc3ccccc3C(=O)N2Cc2ccc(-c3ccccc3)cc2)cc1COc1ccc(NC(C)=O)cc1", "note": "(stereo not given)", "Potency": "inactive"}
{"smiles": "Fc1ccc(-c2ccc(CNc3nc(-c4ccccc4C(F)(F)F)nc4ccccc34)cc2)cc1C(F)(F)F", "Potency": "inactive"}
{"smiles": "CC(C)(C)OC(=O)NC1CCN(c2nc(-c3ccc(Br)cc3)cs2)CC1", "Potency": "inactive"}
{"smiles": "Cc1cc(C)n2ncc(C(=O)Nc3ccc(C#N)cc3)c2n1", "Potency": "inactive"}
{"smiles": "COc1cc(OC)cc(-c2nnc3n2N=C(c2ccccc2OC)CS3)c1", "Potency": "inactive"}
{"smiles": "Cc1cc(C)c(S(=O)(=O)Nc2cccc3cccnc23)c(C)c1", "Potency": "inactive"}
{"smiles": "Cc1nc(CNc2ncnc3ccc(-c4ccoc4C)cc23)cs1", "Potency": "inactive"}
{"smiles": "CCOC(=O)c1cccc(-n2cnc(/C=C3\\NC(=O)N(CC(=O)O)C3=O)c2)c1", "Potency": "inactive"}
{"smiles": "CC(=O)c1ccc(NC(=O)Nc2nnc(-c3ccncc3)s2)cc1", "Potency": "inactive"}
{"smiles": "O=C(NCc1ccc(Cl)c(Cl)c1)Nc1nnc(-c2ccncc2)s1", "Potency": "inactive"}
{"smiles": "Cc1c(Cl)cccc1NS(=O)(=O)c1cc2c(cc1Cl)CCC(=O)N2", "Potency": "inactive"}
{"smiles": "Oc1ccc(/C=C/c2ccccc2F)c2cccnc12", "Potency": "inactive"}
{"smiles": "Cc1cc(N2C(=O)c3ccccc3C2=O)n[nH]1", "Potency": "inactive"}
{"smiles": "O=C(Nc1ccc(Cl)c(Cl)c1)Nc1nnc(NC2CCNCC2)s1", "Potency": "inactive"}
{"smiles": "O=C(OC/C=C/CSc1nnc(-c2cccc3ccccc23)o1)c1ccc(F)cc1", "Potency": "inactive"}
{"smiles": "Cc1cc(C)nc(NC(=S)N2CCN(c3cncnc3)CC2)c1", "Potency": "inactive"}
{"smiles": "Nc1cccc([S+](=O)([O-])N2CCCN([S+](=O)([O-])c3cccc(N)c3)CC2)c1", "Potency": "inactive"}
{"smiles": "COC(=O)c1nc(Nc2cc(F)cc(F)c2)nc(NC2CCCC2)n1", "Potency": "inactive"}
{"smiles": "O=S(=O)(Nc1nc(-c2ccccc2C(F)(F)F)nc2ccccc12)c1ccc(-c2ccnc(C(F)(F)F)c2)cc1", "Potency": "inactive"}
{"smiles": "Cc1csc(CNc2ncnc3ccc(-c4cccnc4)cc23)c1", "Potency": "inactive"}
{"smiles": "Cc1cn([C@H]2C[C@H](N[S+](=O)([O-])Cc3ccccc3)[C@@H](CO)O2)c(=O)[nH]c1=O", "Potency": "inactive"}
{"smiles": "O=C(Nc1ccccc1)C1CCN(c2nc(-c3ccc(Br)cc3)cs2)CC1", "Potency": "inactive"}
{"smiles": "COc1ccc(CN(Cc2ccccc2)C(=O)c2ccccc2O)cc1COc1ccc(NC(C)=O)cc1", "Potency": "inactive"}
{"smiles": "CC(C)(C)c1cccc(-n2cnc3cc(C(=O)N4CCCCC4)ccc32)c1", "Potency": "inactive"}
{"smiles": "COc1ccc(-c2nc3ccccc3c(=O)n2Cc2ccccc2)cc1COc1ccc(NC(C)=O)cc1", "Potency": "inactive"}
{"smiles": "COc1ccc(N2Cc3cccc(C(=O)O)c3C2=O)c(OC)c1", "Potency": "inactive"}
{"smiles": "O=S(=O)(Nc1cccc2cccnc12)c1ccc(Br)cc1", "Potency": "inactive"}
{"smiles": "Cc1cc2c(s1)c1cnn(Cc3c(C)cc(F)cc3C)c(=O)c1n2C", "Potency": "inactive"}
{"smiles": "COc1ccc(Cn2c(C)nnc2-c2cnn(C)c2N)cc1OC", "Potency": "inactive"}
